Counter-ions that a name gives are not always drawn. ± gives the standard deviation of the averaged measurements.
Key:
MDA-MB-231 [1] = test: cell viability relative to vehicle unstimulated control (fraction); higher = more viable cells; conditions: pre-treatment time: 18 h then 24 h IFNg/TNF
MDA-MB-231 [2] = test: kynurenine production, fold change vs DMSO IFNg/TNF control; higher = more kynurenine produced (less inhibition); conditions: pre-treatment time: 18 h then 24 h IFNg/TNF
Summary of the method: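 Fold change over cytokine-stimulated vehicle wells on the same plate is the measure used for kynurenine production, averaged across duplicate plates in the first screening round. MDA-MB-231 cells, seeded 24 h beforehand at 7 × 10^4/well in 96-well plates, were pre-treated 18 h with each natural product in 0.1% DMSO and stimulated 24 h at 37°C with IFNγ (1 U/ml) and TNF (6.25 ng/ml). Supernatants were read at 492 nm following trichloroacetic acid and p-dimethylaminobenzaldehyde treatment, against 0–100 μM standards.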
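For cell viability relative to vehicle unstimulated control in this document: viability of the cells left after supernatant collection, read with Deep Blue dye added for 4 h, as absorbance at 570 nm minus 600 nm.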

Structure (SMILES)	cell viability (MDA-MB-231 [1])	kynurenine production (MDA-MB-231 [2])
CC1CCC(C(C)C)C(O)C1 (single isomer, unassigned; (-)) [(-)-Menthol] (compound dose: 10 uM)	0.899 ± 0.076	0.988 ± 0.27
CC(/C=C/C=C(\C)C(=O)O)=C\C=C\C=C(C)\C=C\C=C(/C)C(=O)O [Transcrocetin meglumine salt] (compound dose: 10 uM)	1.02 ± 0.038	0.737 ± 0.064
CC(C)(O)[C@@H]1CC[C@](C)([C@H]2[C@@H](O)C[C@@]3(C)[C@@H]4C[C@H](O)[C@H]5C(C)(C)[C@@H](O[C@@H]6OC[C@@H](O)[C@H](O)[C@H]6O[C@@H]6O[C@H](CO)[C@@H](O)[C@H](O)[C@H]6O)CC[C@@]56C[C@@]46CC[C@]23C)O1 [Astragaloside III] (compound dose: 10 uM)	1.03 ± 0.069	0.822 ± 0.018
C[C@@H]1CC[C@]2(C(=O)O)CC[C@]3(C)C(=CCC4[C@@]5(C)CC[C@H](O[C@@H]6OC[C@H](O)[C@H](O)[C@H]6O)C(C)(C)C5CC[C@]43C)[C@@H]2[C@]1(C)O (stereo not given in full) [Ziyuglycoside II] (compound dose: 10 uM)	0.934 ± 0.014	0.646 ± 0.0077
O=C1O[C@H]2[C@@H]3OC(=O)c4cc(O)c(O)c(O)c4-c4c(O)c(O)c5oc(=O)c6c(c(O)c(O)c7oc(=O)c4c5c76)-c4c(cc(O)c(O)c4O)C(=O)OC[C@H]3OC(O)[C@@H]2OC(=O)c2cc(O)c(O)c(O)c2-c2c1cc(O)c(O)c2O (mixture of isomers) [Punicalagin] (compound dose: 10 uM)	1.001 ± 0.0011	0.1 ± 0.0087

— the supplement of paper PMC13094657
